In PubChem BioAssay (NCI):
About 83,000 compounds went through this panel and 20% of them were active in at least one assay; those are over-represented in the sample as a whole.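 Cell lines were cultured in 96-well plates, exposed to a single compound concentration, and assessed for percent growth 48 hours later.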 A number with no mark means an inactive call. Activity calls are given as the source filed them. How the source made its calls: active means growth percent below 10; inactive means the rest.

How the values were obtained:
Test in all cases: NCI-60 one-dose screen, 48 h (100 = growth as untreated, 0 = no growth, -100 = all killed)
Details in all cases: 10 µM unless noted
SK-MEL-2 melanoma = test system: SK-MEL-2 melanoma
EKVX NSCLC = test system: EKVX NSCLC
SN12C renal = test system: SN12C renal
UO-31 renal = test system: UO-31 renal
ACHN renal = test system: ACHN renal
CAKI-1 renal = test system: CAKI-1 renal
A498 renal = test system: A498 renal
CCRF-CEM leukemia = test system: CCRF-CEM leukemia
MOLT-4 leukemia = test system: MOLT-4 leukemia
RPMI-8226 leukemia = test system: RPMI-8226 leukemia
OVCAR-8 ovarian = test system: OVCAR-8 ovarian
OVCAR-5 ovarian = test system: OVCAR-5 ovarian
OVCAR-4 ovarian = test system: OVCAR-4 ovarian
SK-OV-3 ovarian = test system: SK-OV-3 ovarian
IGROV1 ovarian = test system: IGROV1 ovarian
OVCAR-3 ovarian = test system: OVCAR-3 ovarian
HS 578T breast = test system: HS 578T breast
NCI/ADR-RES ovarian = test system: NCI/ADR-RES ovarian
SR leukemia = test system: SR leukemia
TK-10 renal = test system: TK-10 renal

SMILES	growth (SK-MEL-2 melanoma)	growth (EKVX NSCLC) [%]	growth (SN12C renal)	growth (UO-31 renal)	growth (ACHN renal)	growth (CAKI-1 renal)	growth (A498 renal) [%]	growth (CCRF-CEM leukemia)	growth (MOLT-4 leukemia)	growth (RPMI-8226 leukemia)	growth (OVCAR-8 ovarian)	growth (OVCAR-5 ovarian)	growth (OVCAR-4 ovarian)	growth (SK-OV-3 ovarian)	growth (IGROV1 ovarian)	growth (OVCAR-3 ovarian)	growth (HS 578T breast)	growth (NCI/ADR-RES ovarian)	growth (SR leukemia)	growth (TK-10 renal) [%]
COc1nc2c(c(=O)n1C)CN(Cc1ccccc1)C=N2	106%	111	116%	77.3%	106%	98.1%	131	103%	105%	86.6%	96.7%	105%	116%	87.3%	93.7%	105%	113%	113%		
COc1ccc(Nc2c3c4c(cccc4[nH]c2=O)C(=O)c2ccccc2-3)cc1	40.2%	42.3	40%	30.3%	24.2%	11.7%	23	-0.546% (active)		5.52% (active)	13.1%	24.1%	58.4%	-5.92% (active)	-11.9% (active)	-39% (active)	-12.4% (active)	0.0341% (active)		
O=C1Nc2c(ccc(Cl)c2Cl)/C1=C\c1ccc(C(F)(F)F)cc1	91.4%	55.2	79.7%	57.9%	86.5%	65.9%	102	6.78% (active)	44.3%	62.8%	85.1%	83.9%	75.1%	88.2%	54.1%	68.2%	63.9%	85.8%	104%	
O=C(Cc1ccccc1Nc1c(Cl)cccc1Cl)NN1C(=O)/C(=C/c2ccc(Br)cc2)SC1=S	99.9%	98.5	100%	90.9%	104%	100%	107	107%	107%	106%	100%	100%	114%	100%	97.7%		96.4%	105%	132%	
COc1ccc(C(=O)COc2ccc(/C=C3\Oc4ccc(OC)cc4C3=O)cc2)cc1	86.4%	99.4	101%		105%	98.3%	98.9	72.6%	83.6%	80.5%	88%	117%	115%	102%		103%	97.3%	109%		119
O=C(Oc1cccnc1)c1ccsc1Nc1ccnc(C(F)(F)F)c1	72.6%	110	55.2%	91.6%	107%	72.7%	104	23.7%	8.64% (active)	27.6%	84%	102%	60.2%	88.2%	35.9%	100%	109%	60.4%	17.6%	
O=C1c2cccc3cccc(c23)C(=O)N1CCCCN1CCN(CCCCOc2ccc(-c3nc4ccc(N5CCOCC5)cc4[nH]3)cc2)CC1	90.4%	91.7	94.7%	32.8%	104%	79.8%	111	30.8%	52.3%	32.4%	22%	109%	79.4%	95.9%	68.9%	100%		76.6%	-65% (active)	
CN1CCN=C1c1ccc(NC(=O)c2ccc(C(=O)Nc3ccc(C4=NCCN4C)cc3)cc2)cc1	121%	89.1	98.1%	82.3%	99.3%		117	110%	100%		85.7%	87.5%	98.3%	96.5%	90.1%	109%	80.3%	100%	89.4%	
O=C(/C=C/c1cc(CN2CCOCC2)c(O)c2ncccc12)c1cc(CN2CCOCC2)c(O)c2ncccc12	20.7%	23.5	26.1%	11.1%	9.19% (active)	14.1%	32.4	26.9%	31.1%	6.02% (active)	15.2%	28.3%	30.3%	-21.8% (active)	15.4%		27.1%	21.4%	8.01% (active)	
CC1=C/C(=C(\c2ccc(N(C)C)cc2)c2ccc([N+](C)(C)C)cc2)C=CC1=[N+](C)C	110%	54.8	50.9%	96.1%	78.1%	99.2%	81.9	85.8%	106%	2.54% (active)	36.2%		89.3%	94%	94.4%	86.6%	55%	100%	60.8%	
COc1cc(C(=O)/C=C/c2cccnc2Nc2ccc(Cl)cc2)cc(OC)c1OC	-65% (active)	23.7	-58.7% (active)	-99.3% (active)	-97.1% (active)	-6.13% (active)		-10.8% (active)	-6.63% (active)	-30.2% (active)	-17.6% (active)	-78.3% (active)	-90.4% (active)	-5.2% (active)	-60.9% (active)	-97.1% (active)	29.4%	3.59% (active)	5.22% (active)	
O=C(O)c1ccc(NC(=O)c2ccc(-c3cccc([N+](=O)[O-])c3)o2)cc1	102%	93.6	93.2%	77.8%	104%	88%	110	106%	109%	101%	103%	106%	93.9%	98.8%	92.2%	102%	90.7%	98.5%	113%	
CSc1ccc(-c2n[nH]nc2-c2cc3ccccc3s2)cc1	33%	73.2	59.9%	52.3%	64.7%	49.1%	46.8	52.6%	10.1%	40.1%	59.3%	95.3%	75.8%	52.7%	46.4%	26.5%	58.5%	22.8%	24.9%	
COc1ccc(CN2c3ccccc3Oc3ccccc32)cc1O	-6.69% (active)	35		32.5%	36.1%	39.4%	106	12.5%	24.9%	14.1%	35.6%	91.5%	55.1%	31.3%	45.3%	18.6%	31.1%	25.2%	17.4%	64.4
C=C1C(=O)O[C@H]2[C@H]1CC/C(COC(=O)NCc1ccc(OC)c(OC)c1)=C\CC[C@@]1(C)O[C@@H]21	85.1%	65.9		56.7%	6.25% (active)	32.9%	86.9	-7.86% (active)	39.4%	25.1%	47.9%	85.1%	42.3%	101%	61%	19.9%	86.2%	93.9%	6.13% (active)	50.9
CC/C=C\C[C@H](O)C/C=C1/C(=O)C=C[C@@]1(C)C/C=C\CCCC(=O)OC	103%	104		92.1%	101%	96.9%	97.3	108%	94.4%	103%	97.8%	99.8%	101%	112%	109%	114%	103%	94.8%		95.9
